Assay results from PubChem BioAssay (NCATS).
Inconclusive results are not listed. A call without a number means that no potency is given here. The source made the active and inactive calls. The call rests on the fitted dose curve; in most records, active means well fitted curve in the direction sought with a large enough effect; inconclusive means small, poorly fitted or top-dose-only effect, or another doubt; inactive means no such curve, though single readings can be large; an effect the other way counts as inactive or inconclusive. Numbered stars: 1 amine (or outer) side, 2 acyl side, 3 side chain; on linkers, the order of the positions; unused ones are H or OH. Bridge positions count the residues as written; N and C are the ends. Square brackets hold non-standard residues; d marks the D form. Peptide text beside a SMILES is read from it. * marks the point of attachment. ξ: configuration not given here. ΔAla(Z-3-ureido) = NC(=O)N/C=C(\N)C(=O)O; ξDab(CH2SO3H) = NC(CCNCS(=O)(=O)O)C(=O)O; X2 = NC1=NC(O)CC(C(N[*:1])C(=O)[*:2])N1; Heptanoyl(6-Me) = CC(C)CCCCC(=O)*; ξβ3hOrn = NCCCC(N)CC(=O)*; Dab = NCC[CH](N)C(=O)O; Dap = NC[CH](N)C(=O)O

Assays:
3D7 = assay: qHTS profiling for inhibitors of Plasmodium falciparum proliferation (AID 504749); further: nearly all actives have a fitted effect of over 60% in size; further: potency means the concentration at half of the fitted maximal effect; details: P. falciparum in erythrocytes, SYBR Green DNA, 72 h; series mostly up to 28.7 µM
In short: (§1)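 SYBR Green fluorescence (ex 485 nm, em 535 nm) reports parasite DNA after 72 h compound exposure of infected red cells at 0.3% parasitemia, 2.5% hematocrit; signal normalized to 0.29 uM artemisinin and vehicle wells.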

AS120 = assay: as above; details: P. falciparum in erythrocytes, SYBR Green DNA, 72 h; series mostly up to 28.7 µM
In short: as §1

ATS95 = assay: as above; details: P. falciparum in erythrocytes, SYBR Green DNA, 72 h; series mostly up to 28.7 µM
In short: as §1

C2A = assay: as above; details: P. falciparum in erythrocytes, SYBR Green DNA, 72 h; series mostly up to 28.7 µM
In short: as §1

CP191 = assay: as above; details: P. falciparum in erythrocytes, SYBR Green DNA, 72 h; series mostly up to 28.7 µM
In short: as §1

CP211 = assay: as above; details: P. falciparum in erythrocytes, SYBR Green DNA, 72 h; series mostly up to 28.7 µM
In short: as §1

CP247 = assay: as above; details: P. falciparum in erythrocytes, SYBR Green DNA, 72 h; series mostly up to 28.7 µM
In short: as §1

CP250 = assay: as above; details: P. falciparum in erythrocytes, SYBR Green DNA, 72 h; series mostly up to 28.7 µM
In short: as §1

CP262 = assay: as above; details: P. falciparum in erythrocytes, SYBR Green DNA, 72 h; series mostly up to 28.7 µM
In short: as §1

CP297 = assay: as above; details: P. falciparum in erythrocytes, SYBR Green DNA, 72 h; series mostly up to 28.7 µM
In short: as §1

CP335 = assay: as above; details: P. falciparum in erythrocytes, SYBR Green DNA, 72 h; series mostly up to 28.7 µM
In short: as §1

Dd2 = assay: as above; details: P. falciparum in erythrocytes, SYBR Green DNA, 72 h; series mostly up to 28.7 µM
In short: as §1

ECU = assay: as above; details: P. falciparum in erythrocytes, SYBR Green DNA, 72 h; series mostly up to 28.7 µM
In short: as §1

N140 = assay: as above; details: P. falciparum in erythrocytes, SYBR Green DNA, 72 h; series mostly up to 28.7 µM
In short: as §1

P93_24 = assay: as above; details: P. falciparum in erythrocytes, SYBR Green DNA, 72 h; series mostly up to 28.7 µM
In short: as §1

PAD = assay: as above; details: P. falciparum in erythrocytes, SYBR Green DNA, 72 h; series mostly up to 28.7 µM
In short: as §1

SC27B = assay: as above; details: P. falciparum in erythrocytes, SYBR Green DNA, 72 h; series mostly up to 28.7 µM
In short: as §1

TAB113 = assay: as above; details: P. falciparum in erythrocytes, SYBR Green DNA, 72 h; series mostly up to 28.7 µM
In short: as §1

TAB165 = assay: as above; details: P. falciparum in erythrocytes, SYBR Green DNA, 72 h; series mostly up to 28.7 µM
In short: as §1

[1] = S16 Schwann cell PMP22 intronic element firefly luciferase assay (AID 624032); further: nearly all actives have a fitted effect of over 30% in size
In short: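 Rat S16 Schwann cells stably carrying firefly luciferase driven by a PMP22 intronic element, in 10% FBS, treated 24 h at 37 C. ONE-Glo luminescence normalized to PTC124 control and DMSO (0%); curves classed by r2, magnitude and activity.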

Row | SMILES | Potency (3D7) | Potency (AS120) | Potency (ATS95) | Potency (C2A) | Potency (CP191) | Potency (CP211) | Potency (CP247) | Potency (CP250) | Potency (CP262) | Potency (CP297) | Potency (CP335) | Potency (Dd2) | Potency (ECU) | Potency (N140) | Potency (P93_24) | Potency (PAD) | Potency (SC27B) | Potency (TAB113) | Potency (TAB165) | Potency [1]
1 | O=C(OCC1OC(OC(=O)c2cc(O)c(O)c(OC(=O)c3cc(O)c(O)c(O)c3)c2)[C@@H](OC(=O)c2cc(O)c(O)c(OC(=O)c3cc(O)c(O)c(O)c3)c2)C(OC(=O)c2cc(O)c(O)c(OC(=O)c3cc(O)c(O)c(O)c3)c2)C1OC(=O)c1cc(O)c(O)c(OC(=O)c2cc(O)c(O)c(O)c2)c1)c1cc(O)c(O)c(OC(=O)c2cc(O)c(O)c(O)c2)c1 (some centres undefined) | 2000 nM (active) | 2510 nM (active) | 2820 nM (active) | 2820 nM (active) | 2820 nM (active) | 4780 nM (active) | 2820 nM (active) | 2240 nM (active) | 4260 nM (active) | 3790 nM (active) | 1690 nM (active) | 2240 nM (active) | 2240 nM (active) | 2240 nM (active) | 2510 nM (active) | 3550 nM (active) | 3160 nM (active) | 2240 nM (active) | 2000 nM (active) | 
2 | CC(C)CC(NC(=O)C(COC(C)(C)C)NC(=O)C(Cc1ccc(O)cc1)NC(=O)C(CO)NC(=O)C(Cc1c[nH]c2ccccc12)NC(=O)C(Cc1cnc[nH]1)NC(=O)C1CCC(=O)N1)C(=O)NC(CCCN=C(N)N)C(=O)N1CCCC1C(=O)NNC(N)=O (centres undefined) | inactive | inactive | inactive | inactive | inactive | inactive | inactive | inactive | inactive | inactive | inactive | inactive | inactive | inactive | inactive | inactive | inactive |  | inactive | inactive
3 | NCCCC(N)CC(=O)NC1CNC(=O)C(C2CC(O)N=C(N)N2)NC(=O)/C(=C/NC(N)=O)NC(=O)C(CO)NC(=O)C(CO)NC1=O (stereo not drawn) (ξβ3hOrn-[Dap]SS[ΔAla(Z-3-ureido)][X2]; lactam 1-C; configuration not given here) | inactive | inactive |  | inactive | inactive | inactive | inactive | inactive | inactive | inactive | inactive | inactive | inactive | inactive | inactive | inactive | inactive | inactive | inactive | inactive
4 | CCC1NC(=O)C(NC(=O)c2ncccc2O)C(C)OC(=O)C(c2ccccc2)NC(=O)C2CC(=O)CCN2C(=O)C(Cc2ccccc2)N(C)C(=O)C2CCCN2C1=O (centres undefined) | inactive |  | inactive | inactive | inactive | inactive | inactive | inactive | inactive | inactive | inactive |  |  |  |  |  | inactive | inactive |  | inactive
5 | CCC(Oc1ccccc1)C(=O)NC1C(=O)N2C1SC(C)(C)C2C(=O)O (centres undefined) | inactive | inactive | inactive | inactive | inactive | inactive | inactive | inactive | inactive | inactive | inactive | inactive | inactive | inactive | inactive | inactive | inactive | inactive | inactive | inactive
6 | CCC(C)C1NC(=O)C(CCNCS(=O)(=O)O)NC(=O)C(NC(=O)C(CCNCS(=O)(=O)O)NC(=O)C(NC(=O)C(CCNCS(=O)(=O)O)NC(=O)CCCCC(C)C)C(C)O)CCNC(=O)C(C(C)O)NC(=O)C(CCNCS(=O)(=O)O)NC(=O)C(CCNCS(=O)(=O)O)NC(=O)C(C(C)CC)NC1=O (centres undefined) ({Heptanoyl(6-Me)}-[ξDab(CH2SO3H)]T[ξDab(CH2SO3H)][Dab][ξDab(CH2SO3H)]II[ξDab(CH2SO3H)][ξDab(CH2SO3H)]T; lactam 4-C; configuration not given here) | inactive | inactive | inactive | inactive | inactive | inactive | inactive |  | inactive | inactive | inactive | inactive | inactive | inactive | inactive | inactive | inactive | inactive | inactive | inactive
7 | CC(C)C(NC(=O)C(CC(=O)O)NC(=O)C(CCCCN)NC(=O)C(N)CCCN=C(N)N)C(=O)NC(Cc1ccc(O)cc1)C(=O)O (centres undefined) (H-RKDVY-OH; configuration not given here) | inactive | inactive | inactive | inactive | inactive | inactive | inactive | inactive | inactive | inactive | inactive | inactive | inactive | inactive | inactive | inactive | inactive | inactive | inactive | inactive
